# Compound activity (PubChem)
# KCC2 mod: KCC2 (human) Cl- transport modulation; Q9H2X9; KCC2 cells, thallium flux FluoZin-2 fluorescence; B-score of Tl+ flux slope (higher = more flux/activation; lower = inhibition) at 10 µM; 2.2% of 190,000 active;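 active = thallium flux slope and its plate-corrected score both differing from the plate sample mean at a set confidence after two filtering rounds, in either direction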;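 also: slope of fluorescence scaled to starting intensity during 10 to 20 s after thallium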
# ROMK primary: modulates human ROMK potassium channel activity | Tet-inducible ROMK, thallium flux fluorescence; actives lie on both sides | B-score at 10 µM | 2% of 130,000 active | AID 1918;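 active = signal ratio slope over the read window, or its plate-corrected B-score, at least 3 SD from the plate mean, either direction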;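 also: B-score of the F/F0 ratio slope over 7 to 12 s after thallium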
# S1P4 antag: blocks the human S1P4 receptor. O95977. S1P4-expressing cells, antagonist mode, reporter read-out. inhibition, % at 4.98 µM. 0.26% of 220,000 active. AID 1510; in the data active = inhibition above about 29%
# S1P3 antag: S1P3 (human) receptor antagonism; 0.27% of 170,000 active; inhibition, % at 4.98 µM; CHO S1P3 NFAT-BLA reporter, FRET fluorescence, antagonist mode; AID 485;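 active = inhibition above the plate cutoff, the mean inhibition of test wells on that plate plus 3 SD, cut at about 28% in these data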;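 also: cells challenged with S1P at its EC80 of 0.8 µM; blue over green emission ratio from cleaved BLA substrate after 4 h stimulation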
# Target sequence (Q99500 whole entry, looked up): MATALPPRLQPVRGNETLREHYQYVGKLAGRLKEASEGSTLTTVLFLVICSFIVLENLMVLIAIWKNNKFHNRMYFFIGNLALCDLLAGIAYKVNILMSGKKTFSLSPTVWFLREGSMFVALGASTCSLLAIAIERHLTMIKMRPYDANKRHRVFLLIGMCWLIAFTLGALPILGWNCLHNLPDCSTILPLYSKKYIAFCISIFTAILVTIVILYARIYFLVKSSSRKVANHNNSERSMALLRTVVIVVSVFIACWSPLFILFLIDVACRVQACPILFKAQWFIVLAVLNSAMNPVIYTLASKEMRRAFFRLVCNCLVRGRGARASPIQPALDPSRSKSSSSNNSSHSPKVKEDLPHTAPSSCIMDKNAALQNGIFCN
# S1P4 agonist: agonists of human S1P4 receptor; activation, % at 4.98 µM; 0.35% of 220,000 active; O95977; AID 1509; S1P4-expressing cell line, agonist reporter assay; in the data active = activation above about 11%
# RAM network inh: yeast RAM network inhibition | 1.8% of 190,000 active | S. cerevisiae dse1pr::URA3 reporter, 5-FOA growth OD615, 2 d; analog-sensitive cbk1-as2 kinase mutant strain | AID 868 | inhibition, % at 50 µM;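 active = inhibition above a set limit, 3 SD over mean compound inhibition, cut at about 8.4% in these data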;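 also: inhibition rescues growth on 5-FOA so higher OD means more RAM inhibition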
# Numbers stand for hits; – = inactive; · = no result shown. Sampled rows, rich in hits. Any-hit rate of the full collection: about 5.1%.
SMILES,KCC2 mod,ROMK primary,S1P4 antag,S1P3 antag,S1P4 agonist,RAM network inh
COC(=O)C1=C(C(=O)OC)C(c2cc(Br)ccc2O)c2sc(=O)[nH]c2S1 (centres undefined),-5.9,–,–,–,–,–
COc1ccc(NC(=O)/C(Cl)=C(/Cl)S(=O)Cc2ccc(Cl)cc2)cn1 (centres undefined),·,–,52,44,–,–
COc1ccccc1Nc1nc(N)nc(-c2oc3ccccc3c2C)n1,·,–,–,·,–,9.8
O=C(NCc1ccco1)C(c1cccs1)N(C(=O)C1COc2ccccc2O1)c1cccc(O)c1 (centres undefined),–,-7.2,–,–,–,–
O=C(O)Cc1ccc(C(=O)c2ccc(Cl)cc2Cl)s1,–,–,–,–,–,–
COC(=O)CN1C(c2ccccc2)=Nc2ccc(Cl)cc2C1c1ccccc1 (centres undefined),-4,-3.1,–,·,–,–
COc1ccc2c(c1)CCc1c(C(=O)Nc3ccc(OC)c(OC)c3)noc1-2,·,–,–,–,–,–
COc1cccc2cc(-c3nnc(SCC(=O)NCc4ccccc4)n3C)oc12,–,·,–,–,–,9.1
O=C(OCc1nc2ccccc2s1)C1CCN(S(=O)(=O)c2cccs2)CC1,·,–,–,–,–,9.9
COc1ccc2[nH]c(=O)c(CN(CCc3ccccc3)Cc3nnnn3CC3CCCO3)cc2c1 (centres undefined),–,·,–,–,–,–
COC(=O)CSc1ncnc2c1sc1nc(-c3ccco3)c3c(c12)CC(C)(C)OC3,–,–,–,·,–,–
Cc1cc(Oc2ccc(C)c(Cl)c2)nc(SCC(=O)c2ccccc2)n1,–,–,–,–,–,9.1
CCCOC(=O)c1c(NC(=O)CSc2nc(-c3ccco3)cc(C(F)(F)F)n2)sc(C(=O)OC)c1C,·,–,–,·,–,8.8
Cc1ccccc1C(=O)Nc1ccc(-c2nc3ccc(C(=O)c4ccccc4)cc3[nH]2)cc1,–,·,–,·,–,–
COc1ccc(CCN2C(=O)CCC2(C)C(=O)NC2CCCC2)cc1OC (centres undefined),–,–,–,–,–,–
CCOc1ccc2[nH]c(=O)c(CN(Cc3ccco3)Cc3nnnn3Cc3ccccc3)cc2c1,·,·,–,–,–,–
Cc1ccc(CC(=O)Nc2nc3ccccc3s2)cc1,–,·,–,·,–,–
O=C(N/N=C/c1ccco1)c1ccncc1,–,·,–,·,–,–
CCN(CC)c1ncc(C#N)c(N)n1,–,·,–,–,–,·
CC(=O)Nc1ccc(OCC(O)Cn2c3ccccc3c3ccccc32)c(C)c1 (centres undefined),–,–,–,·,–,–
Cc1nn(-c2ccccc2)c(NC(=O)c2cccs2)c(-c2ccccc2)c1=O,–,·,–,–,–,–
COc1ccc(N2CCN(C(=O)CC34CC5CC(CC(C5)C3)C4)CC2)c([N+](=O)[O-])c1,–,–,–,–,–,10.0
Cc1cc2cc(CNS(=O)(=O)c3ccc4ccccc4c3)ccc2n1C,–,·,–,·,–,–
Cc1ccccc1C(=O)NNC(=O)C(=O)Nc1cccc(Cl)c1C,46,·,–,·,–,–
O=C(Nc1ccc(-c2nc3ccccc3[nH]2)cc1)c1ccc(N2C(=O)CCC2=O)cc1,–,–,–,–,–,9.1
SMILES,KCC2 mod,ROMK primary,S1P4 antag,S1P3 antag,S1P4 agonist,RAM network inh
Cc1ccc(NC(=O)C(Nc2cccc(C)c2)c2ccccc2)cc1 (centres undefined),–,–,–,–,–,–
COC(=O)[C@@H]1C[C@@]2(O)[C@H](O)[C@H](O)[C@H](O)C[C@H]2N1C/C=C/c1ccccc1,–,·,·,·,·,·
CC(=O)Nc1cccc(OCCCNC(=O)c2ccc(C(C)(C)C)cc2)c1,–,·,–,–,–,·
CCOC(=O)c1cc(C#N)c(SCc2cccc3ccccc23)nc1C,–,–,–,·,–,10.1
Cc1ccccc1-c1ccc(=O)n(CC(=O)Nc2ccc(S(=O)(=O)N(C)C)cc2)n1,–,–,–,–,–,8.9
O=C(c1ccc([N+](=O)[O-])cc1)n1nc(-c2ccccc2)nc1NCc1ccccc1,–,·,–,·,–,–
COC(=O)c1ccccc1NC(=O)COC(=O)c1ccccc1N=Nc1ccc(N(C)C)cc1,–,–,–,–,–,–
O=C(CCC1CCCCC1)NCc1ccncc1,·,·,–,82,–,–
COC(=O)C(Cc1ccc(OC(=O)c2ccccc2C)cc1)N1Cc2ccccc2C1=O (centres undefined),·,·,–,·,–,8.9
CN(C)/C=N/c1c(C#N)cnn1-c1ccccc1,·,–,–,–,–,–
O=C(c1cccc([N+](=O)[O-])c1)n1nc(-c2ccccc2)nc1NCc1ccccc1,–,·,–,–,–,9.7
